Sampled rows, rich in hits. Any-hit rate of the full collection: about 1.7%.
Yp Topo-I inh – Y. pestis Topo-I inhibition via cleavage products; Y. pestis Topo-I cleavage product accumulation, plate reader; activity, % at 10 µM; 360,000 compounds, 0.064% hits; AID 504884; in the data active means activity above about 50%, passing the limit was not always enough
PriA SSB inh – blocks PriA binding to SSB C-terminal tail. AlphaScreen SSBct-PriA binding, biotinylated peptide. inhibition, % at 33 µM. 430,000 compounds, 0.6% hits. AID 1272365; in the data active means inhibition mostly above about 37%, no sharp cut-off; inactive means mostly below about 20%;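 further: plate controls were negative control peptide for no effect and reference peptide for full effect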
PfHsp40 yeast – restores yeast growth despite PfHsp40 toxicity. S. cerevisiae expressing PfHsp40, growth rescue, ATP luminescence. growth rescue, % at 12.5 µM. 340,000 compounds, 0.68% hits. AID 504582; in the data active means growth rescue above about 28%, passing the limit was not always enough;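 further: yeast W303a lacking pdr1 and pdr3 grown in galactose medium; growth measured after three days at 30 °C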
BJeLR lethal – BJeLR cell viability loss. BJeLR (HRASV12) viability, CellTiter-Glo ATP luminescence, 48 h. inhibition, % (concentration not given with the values). 300,000 compounds, 0.17% hits. AID 1554; in the data active means inhibition above about 50%
PrP 5UTR inh – inhibition of PrP 5' UTR reporter expression. cell-based PrP 5' UTR mRNA reporter, plate reader. inhibition, % (concentration not given with the values). 340,000 compounds, 0.35% hits. AID 488862; in the data active means inhibition above about 52%; further: 0 = median of the neutral control wells
PrPC surface inh – inhibitors of human cell surface prion protein PrPC; P04156; TR-FRET read-out; inhibition, % at 13.8 µM; 370,000 compounds, 0.43% hits; AID 720596; in the data active means inhibition above about 24%; further: 0% = median of the test wells and 100% = reference compound wells
The depositor's hits bear a star; ? = inconclusive; nt = no result shown; + = active, no number; ! = not active in a repeat.

SMILES	Yp Topo-I inh	PriA SSB inh	PfHsp40 yeast	BJeLR lethal	PrP 5UTR inh	PrPC surface inh
O=C(O)c1cccc2c1C(=O)c1ccccc1-2	-1	5	0	0	-25	-4
O=C(CSc1n[nH]c(-c2ccccn2)n1)Nc1ccc(F)cc1	8	82*	-2	6	12	1
CC12CCC(O)CC1=CCC1C2CCC2(C)C3=NN=CC3CC12 (stereo not drawn)	0	0	86*	nt	-14	-4
COc1ccccc1-c1nnc(NC(=O)c2sc3ccccc3c2Cl)o1	nt	-22	nt	nt	nt	nt
O=C(Oc1ccc(Cl)c2cccnc12)N1CCOCC1	-1	-5	12	-9	-12	-7
CC(=O)N1CC(=O)Nc2ccc(Br)cc2C1c1ccc(F)cc1 (stereo not drawn)	3	-20	85*	-7	-6	-3
O=C(Nc1cccnc1)c1ccc2ccccc2c1O	-3	-4	173*	4	-72	7
COc1ccccc1C(=O)NCCC(=O)N1CCN(c2ccc(C(F)(F)F)cn2)CC1	13	-7	-1	nt	-1	5
O=C(c1cnn(-c2ccccc2)n1)N1CCSC(c2ccccc2)CC1 (stereo not drawn)	nt	-18	nt	nt	nt	nt
COc1ccc(S(=O)(=O)N2CCC(C(=O)Nc3cc(C)no3)CC2)cc1	nt	-1	nt	nt	nt	nt
CC=CC(C)=CC(C)C(=O)CC(O)CC1CC(=O)NC(=O)C1 (stereo not drawn)	7	nt	nt	nt	nt	46*
Cc1ccc(C2C3=C(CC(C)(C)CC3=O)NC3=C2C(=O)c2ccccc23)cc1 (stereo not drawn)	-17	51*	1	0	8	-24
CCN(c1ccc(NS(=O)(=O)c2cc(Cl)ccc2Cl)cc1)C(C)C	11	40*	-1	10	-17	4
O=C(Nc1ccc(F)cc1)Nc1ccc(Nc2ccc(-n3cccn3)nn2)cc1	nt	-6	nt	nt	nt	nt
Cc1cc(C)c(NC(=O)COC(=O)c2cccc3c2C(=O)c2ccccc2C3=O)c(C)c1	2	-7	1	-6	-2	-13
COc1cc(NC(=O)C2CC(c3c(F)cccc3Cl)=NO2)c(OC)cc1Cl (stereo not drawn)	10	-10	1	-7	-7	-7
O=[N+]([O-])c1cc(Cl)cc(/C=N/NC(=S)Nc2ccc(S(=O)(=O)N3CCOCC3)cc2)c1O	-10	nt	449*	-7	-15	-7
O=C(CN1CCCc2ccccc21)N/N=C\c1ccccc1O	nt	15	nt	nt	nt	nt
COc1cc(C2C3C(C)N(C)C(=O)N(C)C3N(C)C(=O)N2C)ccc1O (stereo not drawn)	-3	-7	52*	-16	-15	-6
CC(C)CNS(=O)(=O)c1ccc2nc(NC(=O)c3ccccc3Cl)sc2c1	nt	41*	nt	nt	nt	nt
O=C(Cc1cc(=O)[nH]c(SCc2ccccc2F)n1)NCc1cccs1	nt	13	nt	nt	nt	nt
C/C(=N\NC(=O)c1ccccc1O)c1c(O)n(C2CCCCC2)c(=O)[nH]c1=O	2	nt	79*	5	2	-3
CCN1CCCc2cc(CCNC(=O)c3ccc(Br)o3)ccc21	nt	+!	nt	nt	nt	nt
CCn1nccc1C(=O)Nc1cc(Cl)cc(Cl)c1	-1	-9	63*	-3	-17	-2
COC(=O)c1sccc1NC(=O)C1C2C=CC(C2)C1C(=O)O (stereo not drawn)	-6	3	0	0	-14	4
SMILES	Yp Topo-I inh	PriA SSB inh	PfHsp40 yeast	BJeLR lethal	PrP 5UTR inh	PrPC surface inh
CN(C)CCCN(C(=O)c1ccc(S(=O)(=O)N2CCCc3ccccc32)cc1)c1nc2c(Cl)cccc2s1	nt	39*	nt	nt	nt	nt
Cc1ccc(C[n+]2c(-c3ccc(C)cc3)cc(-c3ccc(C)cc3)cc2-c2ccc(C)cc2)cc1	15	10	?	60*	51	nt
Cc1ccc(C)c(-c2cc3c(=O)n(CC(=O)N4CCN(c5ccccn5)CC4)ncn3n2)c1	nt	-17	nt	nt	nt	nt
Cc1cc(N2CCCC2)nc(Nc2ccc(NS(=O)(=O)c3ccc(Cl)cc3)cc2)n1	nt	-9	nt	nt	nt	nt
CCCCCCCC/C=C\CCCCCCCC(=O)NCCO	25	-12	67*	nt	-7	-7
NC(=O)c1cc(S(=O)(=O)NCCCc2ccccc2)cs1	6	49*	-1	0	-14	6
CN(C)c1ccc(C(C[N+](=O)[O-])c2c(N)n(C)c(=O)n(C)c2=O)c(F)c1C#N (stereo not drawn)	9	-18	140*	-4	-15	-11
CCOC(=O)c1c2c(n(C)c1C)C(=O)C(=O)c1ccc(Br)cc1-2	4	-5	0	55*	14	-3
O=C(Nc1ccc(-n2nncc2-c2ccco2)cc1)c1cc2ccccc2oc1=O	3	46*	-1	-6	-30	nt
COc1cc([N+](=O)[O-])ccc1NC(=O)CSc1cccc2cccnc12	nt	-11	nt	nt	nt	nt
Cc1ccc2c(=O)n(-c3ccc4cn(C)nc4c3)c(CCN3C(=O)c4cccc(OC(C)C)c4C3=O)nc2c1	nt	7	nt	nt	nt	nt
O=C(CSc1cccc2cccnc12)N1CCCCCC1	nt	102*	nt	nt	nt	nt
CCOc1ccc(-c2cc(=O)n(CC(=O)NCCc3ccccc3OC)cn2)cc1	nt	0	nt	nt	nt	nt
Cc1noc(-c2cccn(C(C)C(=O)NCc3cccs3)c2=O)n1 (stereo not drawn)	nt	-5	nt	nt	nt	nt
COc1ccc(CNC(=O)NCC2CC(=O)N(Cc3ccc(F)cc3)C2)cc1 (stereo not drawn)	nt	-4	nt	nt	nt	nt
N/C(=N\OC(=O)c1ccccc1)c1ccccn1	0	nt	-3	1	-17	9
COc1ccc(N=Nc2n(C)c3ccccc3[n+]2C)cc1	nt	nt	nt	52*	nt	nt
CSc1ccc(CC(=O)Nc2nc3c(F)cccc3s2)cc1	nt	3	nt	nt	nt	nt
COc1ccc(C(=O)NC(=S)NNC(=O)c2ccccc2O)cc1	3	-5	-2	-6	-5	0
CCOc1ccc2nc(NC(=O)c3ccoc3C)sc2c1	-24	0	-5	81*	-16	19
COc1ccc(-c2csc(CN3CCN(C(=O)C(C)Oc4ccccc4)CC3)n2)cc1 (stereo not drawn)	nt	0	nt	nt	nt	nt
O=C(C1CC=CCC1)N1CCC(c2nnc(-c3ccsc3)o2)CC1 (stereo not drawn)	nt	-17	nt	nt	nt	nt
Cc1cc(N)nc(Nc2ccc(Nc3ccccc3)cc2)n1	nt	41*	nt	nt	nt	nt
Cc1cc(-c2ccc3ccccc3c2)n2ncnc2n1	-9	-4	-1	-11	-5	-5
CCCN1CCCc2cc(CCNC(=O)CC(C)(C)C)ccc21	nt	58*	nt	nt	nt	nt
SMILES	Yp Topo-I inh	PriA SSB inh	PfHsp40 yeast	BJeLR lethal	PrP 5UTR inh	PrPC surface inh
CSc1cccc(NC(=O)c2cnn3ccccc23)c1	-2	9	0	7	-95	3
CCOc1cc(S(=O)(=O)NC2CCCCC2)ccc1F	-3	-4	89*	-9	-34	1
C=CCOC(=O)c1[nH]c2c(c1C)C(=O)CC(c1ccco1)C2 (stereo not drawn)	nt	-6	nt	37	nt	nt
COc1cccc(C(C)=C2SC(=S)NC2=O)c1	1	-15	83*	nt	6	-8
COC(=O)COC(=O)c1ccccc1NC(=O)c1ccccc1	-8	-23	245*	5	-15	-3
O=C(Nc1nc(-c2cccs2)cs1)C1CCCCN1S(=O)(=O)c1cccs1 (stereo not drawn)	nt	5	nt	nt	nt	nt
O=C(CSc1ccc(-c2ccccn2)nn1)NCc1ccc(Cl)cc1	5	0	331*	-6	-16	-1
CC(=NN1CCN(Cc2ccccc2Cl)CC1)c1ccc([N+](=O)[O-])cc1	nt	38*	nt	nt	nt	nt

Assay outcomes from PubChem BioAssay.
